# Source: PubChem BioAssay (NCATS)
# Inconclusive results are not listed. Entries that show only a call come without a potency. Calls of active or inactive are those of the source. Calls come from the whole dose curve; as a rule, active = well fitted inhibition curve with a large enough effect; inconclusive = small, poorly fitted or top-dose-only effect; inactive = no such curve, though single readings can be large or run the other way.
# Biological target: Retinaldehyde dehydrogenase 3 (Homo sapiens) (UniProt P47895)
# Experiment: qHTS for Inhibitors of the Aldehyde Dehydrogenase Family (ALDH1A3) Primary screen (AID 2061315)
# Conditions: ALDH inhibition qHTS; series mostly up to 56 µM
row,Structure (SMILES),Potency
1,N#Cc1c(-c2cc(C(F)(F)F)cc(C(F)(F)F)c2)no[n+]1[O-],inactive
2,CN(C)CC1CCN(C2CCN(C(=O)c3cccc(-c4cc(O)c5ncccc5c4)c3)CC2)CC1,inactive
3,O=C(NC1CCCc2c1cnn2-c1ccc(F)cc1F)c1ccc(C2(C(F)(F)F)N=N2)cc1 (stereo not given),inactive
4,C[C@H]1CC[C@@]2(OC1)O[C@H]1CC3[C@@H]4CC[C@@H]5C[C@@H](O[C@@H]6O[C@H](CO)[C@@H](O[C@@H]7O[C@@H](C)[C@H](O)[C@@H](O)[C@H]7O)[C@H](O)[C@H]6O[C@@H]6O[C@H](CO)[C@@H](O)[C@H](O)[C@H]6O)CC[C@]5(C)C4CC[C@]3(C)[C@H]1[C@@H]2C (stereo not given in full),inactive
5,Cc1ccc(NS(=O)(=O)c2ccc3c(c2)N(C)CCO3)cc1C,inactive
6,O=C1CCCC2=C1C(c1c(Cl)cccc1Cl)N=C(Nc1nc3ccccc3o1)N2 (stereo not given),inactive
7,Cc1ccc(-c2cc(C(=O)Nc3nc4ccccc4s3)c3ccccc3n2)cc1C,inactive
8,Cc1noc(C)c1-c1ccc2ncnc(NCc3cccc(F)c3)c2c1,inactive
9,CC(OC(=O)c1ccc(S(C)(=O)=O)c([N+](=O)[O-])c1)C(=O)NC1C2CC3CC(C2)CC1C3 (stereo not given),inactive
10,O=S(=O)(c1ccc2c(c1)OCCO2)N1CCN(S(=O)(=O)c2ccccc2F)CC1,inactive
11,CC1=C(C(=O)Nc2ccc(C)cc2)C(c2ccccc2Br)N=C(Nc2nc3ccccc3o2)N1 (stereo not given),inactive
12,O=C(Nc1ccc2ccccc2c1)Nc1nnc(-c2ccc(Cl)cc2Cl)s1,inactive
13,COc1ccc(OC)c(Nc2nn3c(=O)c4ccccc4nc3s2)c1,inactive
14,Cc1ccc(C)n1-c1cccc(-c2nn[nH]n2)c1,inactive
15,O=C1CCCC2=C1C(c1[nH]ncc1Cl)N=C(Nc1cccnc1)N2 (stereo not given),inactive
16,Cc1cc2c(s1)c1cnn(Cc3ccc(Cl)c(F)c3)c(=O)c1n2C,inactive
17,O=C1c2ccccc2C(=O)N1c1ccc(Cl)cc1,inactive
18,Cc1cc(NS(=O)(=O)c2ccc(NC(=O)C(C)(C)c3ccc(Cl)c(Cl)c3)cc2)no1,inactive
19,COc1ccc(CC(=O)Nc2ccc(S(=O)(=O)Nc3cc(C)on3)cc2)cc1C,inactive
20,Cc1ccc(-c2cnn(CC(=O)N(C)C(C)c3ccco3)c(=O)c2)cc1 (stereo not given),inactive

row,Structure (SMILES),Potency
1,CC(C)Nc1oc(-c2cccc3ccccc23)nc1C#N,inactive
2,Cc1cn([C@H]2C[C@H](N[S+](=O)([O-])Cc3ccc([N+](=O)[O-])cc3)[C@@H](CO)O2)c(=O)[nH]c1=O,inactive
3,CCCc1c(C(C)C)nc(C(C)C)c([C@@H](C)O)c1-c1ccc(F)cc1O,inactive
4,Oc1ccc(/C=C/c2c(F)cccc2F)c2cccnc12,inactive
5,O=S(=O)(c1ccc(O)c2ncccc12)N1CCCCC1,inactive
6,CC(=O)O[C@@]1(C)[C@@H]2CC(=C(C)C)C(=O)C[C@@]2(C)CC[C@H]1OC(=O)C1(C)OC1C (stereo not given in full),inactive
7,Cc1nc(CSc2ncnc3ccc(-c4ccc5c(c4)OCO5)cc23)cs1,inactive
8,Cc1ccc(C(=O)Oc2ccc(-c3nc4ccccc4[nH]3)cc2)cc1Br,inactive
9,O=C(O)c1ccc2c(c1)C(=O)N([C@H](Cc1ccc(C(F)(F)F)cc1)C(=O)O)C2=O,inactive
10,COc1ccc(CN2C(=O)c3ccccc3NC2c2ccc(OC)c(COc3c(C)cc(NC(C)=O)cc3C)c2)cc1 (stereo not given),inactive
11,CN(C)c1cccc(-c2nccc(N3CCC(C(N)=O)CC3)n2)c1,inactive
12,Cn1c2ccsc2c2ncn(Cc3ccc(F)cc3)c(=O)c21,inactive
13,O=C(Nc1ccc(Cl)nc1)Nc1nnc(-c2ccncc2)s1,inactive
14,COc1cccc(CNc2ccc(S(=O)(=O)Nc3nc(C)cs3)cc2)c1O,inactive
15,C#CCCC(=O)Nc1sc2c(c1-c1nc3ccccc3s1)CCNC2,inactive
16,Cc1ccnc(NC(=S)NCCNc2cccc(C(F)(F)F)c2)c1,inactive
17,Fc1cnc(-c2ccccc2C(F)F)nc1NCc1ccc(-c2ccn[nH]2)cc1,inactive
18,Cc1ccc(S(=O)(=O)Nc2cnccc2C(=O)Nc2ccccc2)cc1,inactive
19,COc1cccc(C2c3c(ncn(-c4cccc(C)c4)c3=N)Oc3ccc4ccccc4c32)c1 (stereo not given),inactive
20,COc1cccc(C2c3c(ncn(Cc4cccs4)c3=N)Oc3ccc4ccccc4c32)c1 (stereo not given),inactive
